The supplement of paper PMC11732987, “Enantioselective OTUD7B fragment discovery through chemoproteomics screening and high-throughput optimisation” (Communications Chemistry, 2025)
A number with no mark means an inactive call.

Key:
Assay in all cases: log2 ratio of Biotin-Ahx-Ub-VS probe labelling (fragment/DMSO); higher = less target engagement (more negative = stronger competition), active = hit call of the paper (q ≤ 0.05, log2 ratio ≤ -1)
Settings in all cases: compound concentration: 200 uM; treatment time: 3 h
OTUD6B = biological target: T1, OTUD6B (UniProt Q8N6M0)
T1 sequence (whole entry): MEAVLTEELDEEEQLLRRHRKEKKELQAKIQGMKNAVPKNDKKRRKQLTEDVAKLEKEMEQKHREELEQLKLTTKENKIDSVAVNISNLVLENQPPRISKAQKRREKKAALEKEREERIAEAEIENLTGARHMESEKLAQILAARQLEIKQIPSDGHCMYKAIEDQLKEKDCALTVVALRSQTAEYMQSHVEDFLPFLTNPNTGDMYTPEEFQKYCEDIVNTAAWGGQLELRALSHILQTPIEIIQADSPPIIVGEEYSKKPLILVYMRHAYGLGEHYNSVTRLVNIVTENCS
Summary of the method: (§1)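 HEK293T lysate, 495 µg per sample in Tris/CHAPS/IGEPAL buffer with protease inhibitors, was treated in triplicate with fragment at 200 µM or vehicle for 3 h and then with Biotin-Ahx-Ub-VS at 0.5 µM final for 1 h. Labelled DUBs were NeutrAvidin-enriched, digested with LysC and trypsin, and run by diaPASEF LC-MS/MS. Spectronaut label-free quantities were global-median-normalised, and values are average log2 fragment/vehicle ratios by unpaired t-test on proteins with ≥2 unique peptides.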

OTUD7B = biological target: T2, OTUD7B (UniProt Q6GQQ9)
T2 sequence (whole entry): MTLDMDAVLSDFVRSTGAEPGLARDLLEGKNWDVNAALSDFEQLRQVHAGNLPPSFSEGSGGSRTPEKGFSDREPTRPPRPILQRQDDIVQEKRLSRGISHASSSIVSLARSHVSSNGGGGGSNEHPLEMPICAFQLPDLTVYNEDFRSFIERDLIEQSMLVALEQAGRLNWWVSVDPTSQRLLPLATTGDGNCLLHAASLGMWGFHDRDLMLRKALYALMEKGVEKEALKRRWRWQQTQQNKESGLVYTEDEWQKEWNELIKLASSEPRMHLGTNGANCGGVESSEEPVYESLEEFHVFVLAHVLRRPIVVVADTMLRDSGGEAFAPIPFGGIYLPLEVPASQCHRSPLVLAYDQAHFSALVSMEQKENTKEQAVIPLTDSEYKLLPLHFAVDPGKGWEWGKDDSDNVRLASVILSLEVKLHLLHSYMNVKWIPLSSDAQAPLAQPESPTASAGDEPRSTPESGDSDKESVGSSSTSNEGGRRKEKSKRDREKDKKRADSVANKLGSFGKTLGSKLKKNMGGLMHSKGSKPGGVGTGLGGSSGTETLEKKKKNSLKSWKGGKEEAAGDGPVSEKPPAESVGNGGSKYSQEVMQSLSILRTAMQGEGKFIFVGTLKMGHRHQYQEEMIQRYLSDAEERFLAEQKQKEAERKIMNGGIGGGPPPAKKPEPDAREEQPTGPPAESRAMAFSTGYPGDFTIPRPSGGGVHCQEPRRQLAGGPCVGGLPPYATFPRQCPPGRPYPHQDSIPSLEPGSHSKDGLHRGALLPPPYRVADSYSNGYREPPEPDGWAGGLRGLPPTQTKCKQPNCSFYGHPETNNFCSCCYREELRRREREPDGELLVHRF
Summary of the method: as §1

PRPF8 = PRPF8 (UniProt Q6P2Q9)
Summary of the method: as §1

PSMD7 = biological target: T3, PSMD7 (UniProt P51665)
T3 sequence (whole entry): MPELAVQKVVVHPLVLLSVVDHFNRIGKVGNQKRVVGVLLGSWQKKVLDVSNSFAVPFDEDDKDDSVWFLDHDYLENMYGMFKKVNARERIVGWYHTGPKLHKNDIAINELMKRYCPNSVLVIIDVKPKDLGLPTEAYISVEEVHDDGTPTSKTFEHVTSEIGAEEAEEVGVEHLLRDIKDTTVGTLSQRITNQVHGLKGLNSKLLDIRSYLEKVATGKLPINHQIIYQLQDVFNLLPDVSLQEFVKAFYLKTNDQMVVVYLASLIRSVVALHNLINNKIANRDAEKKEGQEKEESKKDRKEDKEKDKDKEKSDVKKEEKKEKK
Summary of the method: as §1

UCHL1 = UCHL1 (UniProt P09936)
UCHL1, sequence (P09936 whole entry, looked up): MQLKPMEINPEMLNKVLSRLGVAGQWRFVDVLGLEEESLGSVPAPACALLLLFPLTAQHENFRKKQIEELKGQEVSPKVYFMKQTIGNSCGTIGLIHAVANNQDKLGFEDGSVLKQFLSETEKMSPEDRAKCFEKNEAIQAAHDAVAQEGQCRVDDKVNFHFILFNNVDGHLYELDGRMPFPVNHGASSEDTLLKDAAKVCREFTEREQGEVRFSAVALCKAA
Summary of the method: as §1

UCHL3 = biological target: T4, UCHL3 (UniProt P15374)
T4 sequence (whole entry): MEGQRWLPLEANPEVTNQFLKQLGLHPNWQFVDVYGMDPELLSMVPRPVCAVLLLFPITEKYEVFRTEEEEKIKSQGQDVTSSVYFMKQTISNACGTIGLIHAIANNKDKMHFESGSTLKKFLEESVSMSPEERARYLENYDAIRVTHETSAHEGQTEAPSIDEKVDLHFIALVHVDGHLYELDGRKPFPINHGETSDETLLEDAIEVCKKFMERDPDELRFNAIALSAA
Summary of the method: as §1

UCHL5 = biological target: T5, UCHL5 (UniProt Q9Y5K5)
T5 sequence (whole entry): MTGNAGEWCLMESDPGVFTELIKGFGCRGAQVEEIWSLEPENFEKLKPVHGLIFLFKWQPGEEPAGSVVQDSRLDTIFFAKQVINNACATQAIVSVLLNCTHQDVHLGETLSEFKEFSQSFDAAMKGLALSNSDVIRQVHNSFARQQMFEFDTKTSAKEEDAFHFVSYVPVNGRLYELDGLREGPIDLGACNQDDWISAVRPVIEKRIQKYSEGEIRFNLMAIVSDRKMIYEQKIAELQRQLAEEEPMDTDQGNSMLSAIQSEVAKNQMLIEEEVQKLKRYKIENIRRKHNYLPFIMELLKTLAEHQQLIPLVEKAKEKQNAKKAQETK
Summary of the method: as §1

USP10 = USP10 (UniProt Q14694)
USP10, sequence (Q14694 whole entry): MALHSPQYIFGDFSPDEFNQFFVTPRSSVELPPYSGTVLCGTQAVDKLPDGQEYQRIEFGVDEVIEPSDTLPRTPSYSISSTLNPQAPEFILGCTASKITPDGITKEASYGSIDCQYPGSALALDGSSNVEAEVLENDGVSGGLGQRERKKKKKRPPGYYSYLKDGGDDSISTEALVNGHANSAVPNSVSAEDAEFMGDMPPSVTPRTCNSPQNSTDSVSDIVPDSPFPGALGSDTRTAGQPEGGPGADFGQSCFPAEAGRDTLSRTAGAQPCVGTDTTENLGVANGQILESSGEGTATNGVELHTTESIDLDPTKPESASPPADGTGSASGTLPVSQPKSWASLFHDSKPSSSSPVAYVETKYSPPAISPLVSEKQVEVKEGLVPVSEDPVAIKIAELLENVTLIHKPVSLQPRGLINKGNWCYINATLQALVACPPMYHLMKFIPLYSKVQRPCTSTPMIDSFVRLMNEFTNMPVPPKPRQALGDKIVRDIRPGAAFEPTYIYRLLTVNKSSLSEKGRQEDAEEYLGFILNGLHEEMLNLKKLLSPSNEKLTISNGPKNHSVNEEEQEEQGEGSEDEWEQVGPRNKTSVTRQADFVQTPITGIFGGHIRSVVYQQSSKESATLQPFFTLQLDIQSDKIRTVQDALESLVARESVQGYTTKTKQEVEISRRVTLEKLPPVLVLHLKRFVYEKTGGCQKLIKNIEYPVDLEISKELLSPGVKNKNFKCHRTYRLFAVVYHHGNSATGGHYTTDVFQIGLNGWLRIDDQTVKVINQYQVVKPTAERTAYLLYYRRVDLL
Summary of the method: as §1

USP15 = biological target: T6, USP15 (UniProt Q9Y4E8)
T6 sequence (whole entry): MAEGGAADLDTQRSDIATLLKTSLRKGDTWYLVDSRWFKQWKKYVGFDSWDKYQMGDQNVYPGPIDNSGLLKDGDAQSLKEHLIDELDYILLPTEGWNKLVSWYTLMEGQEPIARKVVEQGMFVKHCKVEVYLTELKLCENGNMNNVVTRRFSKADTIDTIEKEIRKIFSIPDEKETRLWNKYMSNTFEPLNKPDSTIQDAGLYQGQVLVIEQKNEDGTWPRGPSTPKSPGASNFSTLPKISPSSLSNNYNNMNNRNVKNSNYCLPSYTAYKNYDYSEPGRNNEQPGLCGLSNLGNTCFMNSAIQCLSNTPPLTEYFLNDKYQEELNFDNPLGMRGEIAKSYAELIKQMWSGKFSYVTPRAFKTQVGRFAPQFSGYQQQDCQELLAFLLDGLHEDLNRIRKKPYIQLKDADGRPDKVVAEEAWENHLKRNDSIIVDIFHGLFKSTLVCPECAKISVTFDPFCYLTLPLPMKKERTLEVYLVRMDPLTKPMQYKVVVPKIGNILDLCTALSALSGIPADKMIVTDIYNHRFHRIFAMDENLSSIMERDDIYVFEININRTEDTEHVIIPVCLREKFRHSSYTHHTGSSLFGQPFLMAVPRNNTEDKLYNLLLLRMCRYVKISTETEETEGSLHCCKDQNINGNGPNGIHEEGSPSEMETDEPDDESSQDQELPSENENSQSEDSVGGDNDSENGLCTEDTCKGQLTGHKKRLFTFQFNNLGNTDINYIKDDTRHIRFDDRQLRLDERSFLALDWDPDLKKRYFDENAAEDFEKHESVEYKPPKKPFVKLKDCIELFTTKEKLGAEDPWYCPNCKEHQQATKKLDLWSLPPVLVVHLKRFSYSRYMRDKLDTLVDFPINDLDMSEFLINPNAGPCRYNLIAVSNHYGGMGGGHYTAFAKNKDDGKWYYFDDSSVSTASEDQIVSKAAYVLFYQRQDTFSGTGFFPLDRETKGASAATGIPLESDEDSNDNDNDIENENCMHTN
Summary of the method: as §1

USP16 = USP16 (UniProt Q9Y5T5)
USP16, sequence (Q9Y5T5 whole entry, looked up): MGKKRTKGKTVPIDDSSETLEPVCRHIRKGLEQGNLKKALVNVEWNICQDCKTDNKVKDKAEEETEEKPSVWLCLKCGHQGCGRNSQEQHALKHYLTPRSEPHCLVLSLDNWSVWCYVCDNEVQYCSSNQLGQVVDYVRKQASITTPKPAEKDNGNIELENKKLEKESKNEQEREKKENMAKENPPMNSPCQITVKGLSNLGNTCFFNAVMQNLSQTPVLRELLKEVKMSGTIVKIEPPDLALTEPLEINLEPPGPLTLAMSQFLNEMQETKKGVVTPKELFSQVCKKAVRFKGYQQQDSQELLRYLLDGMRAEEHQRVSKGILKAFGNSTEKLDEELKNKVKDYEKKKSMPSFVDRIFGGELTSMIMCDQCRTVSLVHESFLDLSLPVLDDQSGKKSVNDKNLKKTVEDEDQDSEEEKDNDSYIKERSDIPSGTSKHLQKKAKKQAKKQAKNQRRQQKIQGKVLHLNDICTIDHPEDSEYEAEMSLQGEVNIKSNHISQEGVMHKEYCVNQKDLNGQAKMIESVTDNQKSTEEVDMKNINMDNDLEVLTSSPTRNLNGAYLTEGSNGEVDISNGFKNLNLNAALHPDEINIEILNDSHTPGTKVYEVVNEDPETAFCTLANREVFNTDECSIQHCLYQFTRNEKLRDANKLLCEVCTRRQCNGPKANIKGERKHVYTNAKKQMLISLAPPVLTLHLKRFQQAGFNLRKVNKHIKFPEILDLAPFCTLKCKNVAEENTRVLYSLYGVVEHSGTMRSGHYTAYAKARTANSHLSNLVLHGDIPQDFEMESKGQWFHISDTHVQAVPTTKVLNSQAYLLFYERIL
Summary of the method: as §1

For O=C(CCl)NCC(=O)N1CCCC1, the “log2 ratio of Biotin-Ahx-Ub-VS probe labelling” value (from here on “log2 ratio”) (OTUD6B) was -0.139, the “log2 ratio” value (OTUD7B) was -0.187 and the “log2 ratio” value (PRPF8) was -0.0276. The “log2 ratio” value (PSMD7) was -0.18, the “log2 ratio” value (UCHL1) was -1.42 (active) and the “log2 ratio” value (UCHL3) was 0.0513. For the same compound, the “log2 ratio” value (UCHL5) was -0.323, the “log2 ratio” value (USP10) was -0.0856 and the “log2 ratio” value (USP15) was -0.0663. For the same compound, the “log2 ratio” value (USP16) was 0.0192.
